Luc counter: Kinase-Glo luciferase inhibition (counter-screen) | Potency, µM (titrated, usually from 38.3 µM), for inactives: at the top dose activity change, negative = inhibition, usual class: inhibitors | 200,000 tested, 0.28% active | Q27757 | AID 1379 | Kinase-Glo luciferase, ATP luminescence, 8 min; also: % is scaled to controls: 0 for no effect and ±100 for the full control effect; nearly all actives have a fitted effect of over 60% in size
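Compound is pinned into ATP-containing buffer (10 uM ATP, imidazole pH 7.2, 7 mM MgCl2). Kinase-Glo luciferase reagent is then added. Light output is recorded following an 8-min room-temperature incubation.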
FLuc modulator: firefly luciferase modulation, counter-screen for miR-21 project. AID 588342. purified FLuc, Km substrates, luminescence inhibition. Potency, µM (titrated, usually from 57.5 µM), without a hit: top-dose activity change, negative = inhibition, most hits filed as inhibitors. P08659. 360,000 tested, 6.9% active;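 also: plate controls were vehicle for no effect and reference inhibitor for full effect; nearly all actives have a fitted effect of over 55% in size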
Target sequence (P08659 whole entry, looked up): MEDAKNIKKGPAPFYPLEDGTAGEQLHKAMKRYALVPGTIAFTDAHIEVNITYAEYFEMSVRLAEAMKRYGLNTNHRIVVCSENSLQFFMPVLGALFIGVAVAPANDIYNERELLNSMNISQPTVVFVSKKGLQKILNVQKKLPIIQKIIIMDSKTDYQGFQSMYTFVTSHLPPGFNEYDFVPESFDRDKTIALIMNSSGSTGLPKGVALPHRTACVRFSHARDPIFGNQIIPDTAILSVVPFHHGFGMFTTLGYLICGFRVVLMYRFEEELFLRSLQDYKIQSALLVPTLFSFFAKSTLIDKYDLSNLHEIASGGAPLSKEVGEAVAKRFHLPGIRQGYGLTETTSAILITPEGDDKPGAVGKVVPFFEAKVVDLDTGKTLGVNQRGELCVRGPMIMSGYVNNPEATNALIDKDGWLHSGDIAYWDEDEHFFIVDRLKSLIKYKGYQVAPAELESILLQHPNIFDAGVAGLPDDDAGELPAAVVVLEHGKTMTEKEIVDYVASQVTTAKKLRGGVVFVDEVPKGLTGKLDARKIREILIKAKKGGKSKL
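Purified P. pyralis luciferase, 10 nM final, with Km-level 10 uM D-luciferin and 10 uM ATP in 50 mM Tris acetate pH 7.5, 10 mM Mg acetate, 0.01% Tween-20, 0.05% BSA; 6-point qHTS titration about 60 µM downward; luminescence read.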
Rab9 promoter act: Rab9 promoter activation; Huh7 Rab9 promoter-luciferase reporter, luminescence, 24 h; AID 485297; Potency, µM (titrated, usually from 9.22 µM), for inactives: top-dose activation, negative = inhibition, most hits filed as activators; 320,000 tested, 2.8% active; also: % of control where 0% means no effect; nearly all actives have a fitted effect of over 60% in size
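Luminescence from Amplite-detected luciferase (10 minutes, ambient) reports Rab9 promoter activation. Before that, stable Rab9-luciferase Huh7 cells (1500/well, reduced-serum OP-MEM I plus 10% FBS) were exposed to compound for 24 hours at 37C.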
NPC1 promoter act: activates the NPC1 promoter; Huh7 NPC1 promoter luciferase reporter, 24 h; Potency, µM (top dose mostly 9.22 µM), for the others: at the highest dose activation, hits mostly activators; 320,000 tested, 2.4% active; also: % of control where 0% means no effect; nearly all actives have a fitted effect of over 60% in size
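Readout is luciferase luminescence, reflecting NPC1 promoter activation in stably transfected Huh7 cells after 24 h compound exposure at 37 °C in reduced-serum medium with 10% FBS.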
SMN2 splice enh: enhancers of SMN2 splice variant expression | HEK293 SMN2-luciferase splicing reporter, luminescence, 30-36 h | Potency, µM (series often up to 46.1 µM), for inactives: at the top dose activity change, positive = activation, usual class: activators | 210,000 tested, 2.8% active | AID 1458; also: % of control where 0% means no effect; nearly all actives have a fitted effect of over 55% in size
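HEK293 cells carry an SMN2 […]–luciferase reporter in which exon 7 inclusion puts luciferase in frame. Cells were plated 10-12 h before compound addition, then incubated 30-36 h at 37C. ONE-Glo luminescence was read; sodium butyrate at 4.5 mM final served as control.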
Active calls of the source: *; [ ] = another dose, or the depositor's remark. The list is not random: actives were taken first. Their share in the collection is about 7.3%. Calls follow the shape of the dose curve; as a rule, active = well fitted curve in the direction sought with a large enough effect; inconclusive = small, poorly fitted or top-dose-only effect, or another doubt; inactive = no such curve, though single readings can be large; an effect the other way counts as inactive or inconclusive. Potency is read from the fitted curve at half-maximal effect.

How did COc1ccccc1C(=O)Nc1ccccn1 do in these assays?
Luc counter: -10%; FLuc modulator: 7.6µM*; Rab9 promoter act: inconclusive; NPC1 promoter act: 2.5µM*; SMN2 splice enh: 22µM*

How did Cc1ccc(C)c(Cn2c(=O)n(CCCCCC(=O)NCc3ccc4c(c3)OCO4)c(=O)c3sccc32)c1 do in these assays?
FLuc modulator: -16%; SMN2 splice enh: 7%

What do the screens show for `Cc1ccc(-c2nn(-c3ccc(F)cc3)cc2C(=O)NCC2CCCO2)cc1` (centres undefined)?
FLuc modulator: 11µM*; Rab9 promoter act: 10%; NPC1 promoter act: -8%

How did CC(C)CCn1c(=O)c2sccc2n2c(CCCC(=O)NC(C)C)nnc12 do in these assays?
FLuc modulator: -7%

How did COc1cc2ccc([C@H](C)NCC#N)cc2cc1OC do in these assays?
Luc counter: -2%[7.66 µM]; SMN2 splice enh: -7%[9.22 µM]

What do the screens show for `CCOC(=O)c1[nH]c(C)c(CCC(=O)NCc2ccc(OCC)cc2)c1C`?
FLuc modulator: 0%

How did CCOc1ccc(/C=C2\SC(=S)N(CCCC(=O)NCCCN3CCOCC3)C2=O)cc1 do in these assays?
FLuc modulator: 9.5µM*; Rab9 promoter act: -37%; NPC1 promoter act: -34%

Results for CC(C)c1nn2c(=O)cc(COC(=O)c3ccc(NC(=O)COc4ccccc4)cc3)nc2s1 ?
FLuc modulator: 2%

How did COc1ccccc1/C=C/C(=O)Nc1nc(N)n(-c2ccccc2)n1 do in these assays?
FLuc modulator: 19µM*; Rab9 promoter act: 0%; NPC1 promoter act: -2%

What do the screens show for `Cc1cc(C(=O)N/N=C/c2ccc(C)s2)n[nH]1`?
FLuc modulator: inconclusive; Rab9 promoter act: 3.2µM*; NPC1 promoter act: 4µM*

What do the screens show for `CNS(=O)(=O)c1ccc(NC(=O)c2csc(C)c2)cc1`?
FLuc modulator: -2%; Rab9 promoter act: -18%; NPC1 promoter act: -1%

How did OC[C@@H](O)CNc1ncnc2ccccc12 do in these assays?
Luc counter: -4%[7.66 µM]; SMN2 splice enh: -13%[9.22 µM]

How did CC(C)c1cc(C(=O)NCc2ccc(F)cc2)no1 do in these assays?
FLuc modulator: -18%; SMN2 splice enh: inconclusive

Results for COCCCNc1ncnc2c1c(-c1ccccc1)cn2-c1ccc(C)c(Cl)c1 ?
FLuc modulator: -15%

Results for Cc1ccc(-c2cc(=O)c3cc(F)ccc3[nH]2)cc1 ?
Luc counter: -1%; FLuc modulator: 27µM*; Rab9 promoter act: 16%; NPC1 promoter act: 1%; SMN2 splice enh: inconclusive

Results for O=C(c1cccc(N2C(=O)C3C4C=CC(C4)C3C2=O)c1)N1CCN(c2ccc(F)cc2)CC1 (centres undefined) ?
FLuc modulator: 0%; Rab9 promoter act: -8%; NPC1 promoter act: 2%

How did Cc1nc(NC(=O)c2cc3c(s2)CCCCC3)sc1C(=O)N(C)C do in these assays?
Luc counter: 0%; FLuc modulator: 13µM*; Rab9 promoter act: inconclusive; NPC1 promoter act: inconclusive; SMN2 splice enh: inconclusive

Results for CCN1C(=O)c2ccccc2S(=O)(=O)c2ccc(C(=O)NCc3ccccc3OC)cc21 ?
FLuc modulator: 0%; SMN2 splice enh: -13%

Results for COc1ccc(CCNC(=O)CCCCn2c(=O)c3ccccc3n(CC(=O)Nc3ccc(C)cc3C)c2=O)cc1OC ?
FLuc modulator: 0%; SMN2 splice enh: -1%

Results for O=c1c(Cl)c(N2CCCCC2)cnn1-c1nc2ccccc2[nH]1 ?
Luc counter: 1.6µM*; FLuc modulator: 0.38µM*; Rab9 promoter act: 0.11µM*; NPC1 promoter act: inconclusive; SMN2 splice enh: -63%

What do the screens show for `CCS(=O)(=O)N1CCCc2cc(C(=O)Nc3cccc(C(C)=O)c3)ccc21`?
FLuc modulator: -6%

How did O=C(O)c1ccccc1C(=O)Nc1cc(-c2ccccc2)[nH]n1 do in these assays?
FLuc modulator: inconclusive; Rab9 promoter act: 7%; NPC1 promoter act: 1%

How did CCc1ccc(/C=C/C(=O)c2ccc(N3CCOCC3)cc2)cc1 do in these assays?
Luc counter: 1%; FLuc modulator: 1.5µM*; Rab9 promoter act: -1%; NPC1 promoter act: 1%; SMN2 splice enh: -31%
